Sampled rows, rich in hits. Any-hit rate of the full collection: about 4%.
Peg3 prom inh: Peg3 promoter-driven luciferase inhibitors, primary screen, cell-based, HeLa, luciferase luminescence; HeLa PEG-Prom luciferase reporter, overnight; inhibition, % at 20 µM; 360,000 tested, 1.7% active;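 active means inhibition of at least 50% at 20 µM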
TWEAK Fn14 block: inhibitors of TWEAK-Fn14 signaling, primary screen, luciferase reporter cells, uHTS. TWEAK-stimulated Fn14 reporter cells, luciferase luminescence, 8 h. inhibition, % at 10 µM. 360,000 tested, 2% active; in the data active means inhibition above about 50%
CF NFkB block: inhibitors of PAF-induced NF-kB signaling, primary screen, cell-based, GFP fluorescence, uHTS. 360,000 tested, 0.86% active. AID 588850, 2011. inhibition, % at 5 µM. KKLEB NF-kB-GFP reporter, GFP fluorescence overnight;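 active means at least 50% inhibition at 5 µM, scaled per plate between neutral and stimulator controls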;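 further: PAF is a Pseudomonas aeruginosa culture filtrate used as stimulus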
TROY NFkB inh: inhibitors of TROY-driven NF-kB signaling, primary screen, Q293 LMP1-TROYcd cells, NF-kB luciferase, uHTS. inhibition, % at 10 µM. 360,000 tested, 0.98% active. Q293 LMP1-TROYcd NF-kB luciferase reporter, 4 h;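 active means compounds whose plate-normalised and pattern-corrected inhibition of the luciferase reporter signal at the single screening dose is 50% or more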
KKLEB tox: cytotoxicity in KKLEB CF airway cells, primary screen, cytotoxicity control for CF NF-kB inhibitor project, cell-based, uHTS, fluorescence assay plates; KKLEB CF airway cells viability, ATPlite luminescence, overnight; stronger effect = lower value; cells stimulated with P. aeruginosa culture filtrate; activity change (cytotoxicity), % at 5 µM; 360,000 tested, 0.36% active; AID 602141, 2011;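 active means corrected activity change at or below -50% at 5 µM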
HIF-2a block: HIF-2a reporter inhibitors, primary screen, luminescence, 786-0 RCC cells. AID 624352, 2012. 360,000 tested, 0.72% active. inhibition, % at 18.8 µM. 786-0 RCC cells HIF-2a reporter, luciferase luminescence, overnight;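 active means inhibition of the luminescence signal of 40% or more relative to plate controls, in a single-dose primary screen at 18.75 µM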
Hits are given with their value.

Results for COc1cccc(/C=N/n2cnc3cc(C)c(C)cc32)c1OC ?
Peg3 prom inh: inactive; TWEAK Fn14 block: inactive; CF NFkB block: inactive; TROY NFkB inh: inactive; KKLEB tox: inactive; HIF-2a block: inactive

What do the screens show for `COc1cc2[nH]c(=O)n(CCCCCC(=O)N3CC=C(c4ccccc4)CC3)c(=O)c2cc1OC`?
Peg3 prom inh: 69.5; TWEAK Fn14 block: 58.7; CF NFkB block: inactive; TROY NFkB inh: inactive; KKLEB tox: inactive; HIF-2a block: inactive

How did Oc1cccc2c(NC(=S)Nc3ccc(SC(F)F)cc3)cccc12 do in these assays?
Peg3 prom inh: inactive; TWEAK Fn14 block: 60; CF NFkB block: inactive; TROY NFkB inh: 64; KKLEB tox: inactive; HIF-2a block: inactive

Results for O=C1C(Cl)=C(NCCCO)C(=O)c2ccccc21 ?
Peg3 prom inh: inactive; TWEAK Fn14 block: inactive; CF NFkB block: inactive; TROY NFkB inh: inactive; KKLEB tox: inactive; HIF-2a block: 72

Results for CSCCC(NS(=O)(=O)c1ccc(Cl)cc1)C(=O)OCC(=O)c1c(C)[nH]c2ccccc12 (stereo not drawn) ?
Peg3 prom inh: inactive; TWEAK Fn14 block: 62; CF NFkB block: inactive; TROY NFkB inh: 82; KKLEB tox: inactive; HIF-2a block: inactive

What do the screens show for `Cc1ccc(NC(=O)Cn2c(-c3ccc(F)cc3)cnc2SCC(=O)Nc2c(C)cccc2C)cc1`?
Peg3 prom inh: 76; TWEAK Fn14 block: inactive; CF NFkB block: inactive; TROY NFkB inh: inactive; KKLEB tox: inactive; HIF-2a block: inactive

How did CCCOc1ccc(F)cc1-c1cc(C(=O)NCc2cccc(Cl)c2)[nH]n1 do in these assays?
Peg3 prom inh: inactive; TWEAK Fn14 block: inactive; CF NFkB block: inactive; TROY NFkB inh: inactive; KKLEB tox: inactive; HIF-2a block: inactive

How did COC(=O)c1c(NC(=O)COC(=O)c2ccc(Cl)cc2[N+](=O)[O-])sc2c1CCCCC2 do in these assays?
Peg3 prom inh: 71; TWEAK Fn14 block: inactive; CF NFkB block: inactive; TROY NFkB inh: inactive; KKLEB tox: inactive; HIF-2a block: inactive

How did O=C(O)CSc1nnc(-c2ccc(Cl)cc2Cl)n1-c1ccc(Cl)cc1 do in these assays?
Peg3 prom inh: inactive; TWEAK Fn14 block: inactive; CF NFkB block: inactive; TROY NFkB inh: inactive; KKLEB tox: inactive; HIF-2a block: inactive

Results for CCCCn1c(=N)n(CCOc2ccc(C)cc2)c2ccccc21 ?
Peg3 prom inh: 100; TWEAK Fn14 block: inactive; CF NFkB block: inactive; TROY NFkB inh: inactive; KKLEB tox: inactive; HIF-2a block: inactive

Results for CCC1(C)Nc2ccccc2C(=O)N1O (stereo not drawn) ?
Peg3 prom inh: inactive; TWEAK Fn14 block: inactive; CF NFkB block: inactive; TROY NFkB inh: 58; KKLEB tox: inactive; HIF-2a block: inactive

What do the screens show for `COc1ccc2nc(Nc3sc4c(c3C(N)=O)CCCC4)sc2c1`?
Peg3 prom inh: inactive; TWEAK Fn14 block: inactive; CF NFkB block: inactive; TROY NFkB inh: 58; KKLEB tox: inactive; HIF-2a block: inactive

How did COC1=CC(=O)c2nc(Cl)ccc2C1=O do in these assays?
Peg3 prom inh: 107; TWEAK Fn14 block: 94; CF NFkB block: 83; TROY NFkB inh: inactive; KKLEB tox: -91; HIF-2a block: 90

What do the screens show for `CNC(=O)c1ccc(Oc2ccc(C(=O)NC)cc2)cc1`?
Peg3 prom inh: inactive; TWEAK Fn14 block: inactive; CF NFkB block: inactive; TROY NFkB inh: inactive; KKLEB tox: inactive; HIF-2a block: inactive

Results for CCC(=O)N(CCc1ccccc1C)Cc1cc2ccc(C)cc2[nH]c1=O ?
Peg3 prom inh: inactive; TWEAK Fn14 block: inactive; CF NFkB block: inactive; TROY NFkB inh: inactive; KKLEB tox: inactive; HIF-2a block: inactive

Results for CCCS(=O)(=O)NC(=O)C1(C)CCN(C(=O)c2cc(C)oc2C)C1 (stereo not drawn) ?
Peg3 prom inh: inactive; TWEAK Fn14 block: inactive; CF NFkB block: inactive; TROY NFkB inh: inactive; KKLEB tox: inactive; HIF-2a block: inactive

How did Cc1cc(=O)n(C)c2ccccc12 do in these assays?
Peg3 prom inh: inactive; TWEAK Fn14 block: inactive; CF NFkB block: inactive; TROY NFkB inh: inactive; KKLEB tox: inactive; HIF-2a block: inactive

How did O=C(Oc1c(-c2ccccc2)c(=O)n2c3c(cccc13)CC2)c1ccco1 do in these assays?
Peg3 prom inh: inactive; TWEAK Fn14 block: inactive; CF NFkB block: inactive; TROY NFkB inh: inactive; KKLEB tox: inactive; HIF-2a block: inactive

Results for CCn1c(SCC(=O)NC2CCCC2)nc2c(c1=O)SCC2 ?
Peg3 prom inh: inactive; TWEAK Fn14 block: inactive; CF NFkB block: inactive; TROY NFkB inh: inactive; KKLEB tox: inactive; HIF-2a block: inactive

What do the screens show for `CCSc1nc(-c2ccccc2)c(C#N)c(=O)[nH]1`?
Peg3 prom inh: inactive; TWEAK Fn14 block: inactive; CF NFkB block: inactive; TROY NFkB inh: inactive; KKLEB tox: inactive; HIF-2a block: inactive

Results for CCc1nc2ccc(C(=O)Nc3cccc(OCC(=O)N(C)C)c3)cn2c1N(CC)CCOC ?
Peg3 prom inh: inactive; TWEAK Fn14 block: inactive; CF NFkB block: inactive; TROY NFkB inh: inactive; KKLEB tox: inactive; HIF-2a block: inactive

How did COc1ccc(Cc2nc(-c3ccncc3)no2)cc1 do in these assays?
Peg3 prom inh: inactive; TWEAK Fn14 block: inactive; CF NFkB block: inactive; TROY NFkB inh: 50; KKLEB tox: inactive; HIF-2a block: inactive

Results for Cc1ccc(C(=O)Oc2ccc(-c3nccc(-c4ccccn4)n3)cc2)cc1 ?
Peg3 prom inh: inactive; TWEAK Fn14 block: inactive; CF NFkB block: inactive; TROY NFkB inh: inactive; KKLEB tox: inactive; HIF-2a block: inactive

What do the screens show for `Cc1ccc(NC(=O)c2cc3ccccc3oc2=N)cc1`?
Peg3 prom inh: inactive; TWEAK Fn14 block: 98.1; CF NFkB block: inactive; TROY NFkB inh: inactive; KKLEB tox: inactive; HIF-2a block: inactive

How did COc1ccc(Cl)cc1N(CC(=O)NCc1ccccn1)S(=O)(=O)c1ccc(C)cc1 do in these assays?
Peg3 prom inh: inactive; TWEAK Fn14 block: inactive; CF NFkB block: inactive; TROY NFkB inh: inactive; KKLEB tox: inactive; HIF-2a block: inactive

Results for C[C@H]1CN([C@@H](C)CO)C(=O)CCCn2cc(nn2)CO[C@@H]1CN(C)S(=O)(=O)c1cccc(F)c1 ?
Peg3 prom inh: inactive; TWEAK Fn14 block: inactive; CF NFkB block: inactive; TROY NFkB inh: inactive; KKLEB tox: inactive; HIF-2a block: inactive

Results for COc1ccccc1OCCCCN1CCCCC1 ?
Peg3 prom inh: inactive; TWEAK Fn14 block: inactive; CF NFkB block: inactive; TROY NFkB inh: inactive; KKLEB tox: inactive; HIF-2a block: inactive

How did Cc1c(Cc2ccccc2)sc(/N=C/c2c(O)ccc3ccccc23)c1C(N)=O do in these assays?
Peg3 prom inh: inactive; TWEAK Fn14 block: inactive; CF NFkB block: inactive; TROY NFkB inh: inactive; KKLEB tox: inactive; HIF-2a block: inactive

Results for CC(C)n1cnc2cc(NCc3nc4ccccc4n3C)ccc21 ?
Peg3 prom inh: inactive; TWEAK Fn14 block: 60; CF NFkB block: inactive; TROY NFkB inh: 67; KKLEB tox: inactive; HIF-2a block: inactive
